Results filed as inconclusive are left out. Where a call stands in place of a potency, no number is given. Activity calls are given as the source filed them. The call rests on the fitted dose curve; in most records, active means well fitted curve in the direction sought with a large enough effect; inconclusive means small, poorly fitted or top-dose-only effect, or another doubt; inactive means no such curve, though single readings can be large; an effect the other way counts as inactive or inconclusive.
Tests used:
[1] = molecular target: Aldehyde dehydrogenase, mitochondrial (Homo sapiens) (UniProt P05091); test: qHTS for Inhibitors of the Aldehyde Dehydrogenase Family (ALDH2) Primary screen (AID 2061308); further: nearly all actives have a fitted effect of over 55% in size
[2] = molecular target: Retinaldehyde dehydrogenase 3 (Homo sapiens) (UniProt P47895); test: qHTS for Inhibitors of the Aldehyde Dehydrogenase Family (ALDH1A3) Primary screen (AID 2061315)

For `Cc1ccc(S(=O)(=O)Nc2ccccc2Nc2nc(-c3ccccc3)cs2)cc1`, the Potency [1] was “inactive” and the Potency [2] was “inactive”.

In the case of `CCCn1c(-c2ccc(F)cc2)nc2c(NCCCN(CC)CC)nc(C)nc21`, the Potency [1] is reported as “inactive” and the Potency [2] is reported as “inactive”.

`CC(C)(C)c1cccc(-n2cnc3cc(C(=O)N4CCCCC4)ccc32)c1` was tested, and the Potency [1] was “inactive” and the Potency [2] was “inactive”.

For `N[C@H](Cc1ccccc1)C(=O)Nc1ccc(Cl)cc1C(=O)c1ccc[nH]1`, the Potency [1] was “inactive” and the Potency [2] was “inactive”.

With `O=[N+]([O-])c1nccn1CO[C@@H](CO)[C@H](O)CO` the Potency [1] was “inactive” and the Potency [2] was “inactive”.

For `CC(C)O[C@@H]1O[C@H](CO)[C@@H](O)[C@H](O)[C@H]1O`, the Potency [1] was “inactive” and the Potency [2] was “inactive”.

In the case of `CCCn1c(C)nc2c(NC3CCN(Cc4ccccc4)C3)nc(C)nc21` (stereo not given), the Potency [1] is reported as “inactive” and the Potency [2] is reported as “inactive”.

`COc1ccccc1C1N=C(Nc2nc3ccccc3o2)NC2=C1C(=O)CCC2` (stereo not given) was tested, and the Potency [1] was “inactive” and the Potency [2] was “inactive”.

`Cc1ccnc(NC(=S)N2CC3CN(c4cccc(C(F)(F)F)c4)CC3C2)c1` (stereo not given) was tested, and the Potency [1] was “inactive” and the Potency [2] was “inactive”.

In the case of `O=C1NC(=O)/C(=C/c2ccco2)N1`, the Potency [1] is reported as “inactive” and the Potency [2] is reported as “inactive”.

With `COc1cc(C(=O)Nc2nc(-c3ccccc3)cs2)ccc1NS(=O)(=O)c1ccc(C)cc1` the Potency [1] was “inactive” and the Potency [2] was “inactive”.

`c1ccc(-c2cnc(Nc3ccc(OCCN4CCCC4)cc3)s2)cc1` was tested, and the Potency [1] was “inactive” and the Potency [2] was “inactive”.

`COc1cccc(CC(=O)Nc2nc(-c3ccc4c(c3)CCN4C(=O)c3ccccc3C)c(C)s2)c1` was tested, and the Potency [1] was “inactive” and the Potency [2] was “inactive”.

In the case of `COc1cccc(C(=O)Nc2ccc(-c3nc4ccccc4[nH]3)cc2)c1`, the Potency [1] is reported as “inactive” and the Potency [2] is reported as “inactive”.

`O=S(=O)(c1ccc2c(c1)OCCO2)C1CCN(S(=O)(=O)c2c(F)cccc2F)CC1` was tested, and the Potency [1] was “inactive” and the Potency [2] was “inactive”.
